# Data reported in PubChem BioAssay AID651812 (National Center for Advancing Translational Sciences (NCATS), 2012).
# Hit rate of the full screen: of about 2,100 compounds, about 650 (31%) were called active. About 16% were inconclusive and are not listed. Calls come from the whole dose curve; as a rule, active = well fitted inhibition curve with a large enough effect; inconclusive = small, poorly fitted or top-dose-only effect; inactive = flat fitted curve, though single readings scatter. This is one part of the list.
# Assay: qHTS for inhibitors of Vif-A3G interactions: Cherry picks; note: nearly all actives have a fitted effect of over 80% in size; for activity, negative = fluorescence increase: % of control where 0% means no effect
# Settings: HeLa A3G-eYFP + Vif (tagged APOBEC3G with the HIV-1 protein that degrades it), 24 h; Potency: eYFP fluorescence increase; series mostly up to 36.9 µM; activity, negative = fluorescence increase: at the top concentration
# Procedure, shortened: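 Cherry-picked compounds tested at several concentrations on A3G-eYFP/Vif HeLa cells for 24 hours; loss of Vif-driven degradation read as eYFP fluorescence by cytometric plate imaging, 488 nm excitation, 500-530 nm emission.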
# Potency is the fitted concentration of half-maximal effect.
Structure (SMILES),"activity, negative = fluorescence increase",Potency
COc1ccccc1NC(=O)Cc1ccc(-c2ccccc2)cc1,5.42% [at 46.1 µM] (inactive),
COc1ccccc1/C=N/NC(=S)Nc1cccnc1,6.65% [at 46.1 µM] (inactive),
CCN1/C(=C/c2ccc3ccccc3[n+]2CC)C=Cc2ccccc21,,9.2 µM (active)
COc1ccc(OC)c(/C=C/c2nc3ccccc3[nH]c2=O)c1,,18.4 µM (active)
O=C(O)c1cccc(-c2ccc(/C=N/Nc3ccc([N+](=O)[O-])cc3)o2)c1,,18.4 µM (active)
CCC(=C/c1sc2ccc3ccccc3c2[n+]1C)/C=C1\Sc2ccc3ccccc3c2N1C,-6.59% [at 46.1 µM] (inactive),
Cc1c(C(=O)N2CCOCC2)[nH]c2c1C(=O)CC(c1ccccc1Cl)C2 (stereo not given),-6.27% (inactive),
Nc1c(C(=O)C2CC2)sc2nc(-c3cccs3)cc(C(F)(F)F)c12,,2.31 µM (active)
CCSc1nccc(-c2nn(-c3ccc(C)cc3)ccc2=O)n1,-4.33% (inactive),
CCN1C(=O)/C(=C/C=C2\N(CC)c3cc(S(=O)(=O)N(C)C)ccc3N2c2ccccc2)SC1=S,,4.44 µM (active)
Cc1ccc2nc(/C(C#N)=C\c3ccc([N+](=O)[O-])o3)[nH]c2c1,,3.26 µM (active)
COc1ccc(-c2cnc3c(NC=O)cc(-c4ccccc4)cn23)cc1OC,-28.9% (inactive),
C=C1C(=O)O[C@H]2C1CC[C@@](C)(O)C13C=CC(C)(C21)C1(C3)C(=O)O[C@@H]2C3C(C)=CCC3[C@](C)(O)C[C@H](OC(C)=O)C21 (stereo not given in full),-9.27% (inactive),
C=C(/C=C/c1ccc(N(C)C)cc1)c1nc2ccccc2s1,,18.4 µM (active)
COc1ccc(/C=N/NC(=O)c2[nH]nc3c2CCc2ccccc2-3)cc1OC,-16.8% (inactive),
Cc1ccc(NC(=S)N=Nc2c(O)n(C)c3ccc(S(=O)(=O)N4CCOCC4)cc23)cc1,3.95% [at 46.1 µM] (inactive),
CSc1cccc(NC(=O)c2cc3c(COC(C)=O)cnc(C)c3oc2=O)c1,-0.348% [at 46.1 µM] (inactive),
O=C1NC(c2cccc(Cl)c2)Nc2ccccc21 (stereo not given),-1% (inactive),
O=C(C[n+]1cccc2cccc(O)c21)c1ccc2ccccc2c1,-11% [at 46.1 µM] (inactive),
CCOc1ccc(Br)cc1/C(C)=N\NC1=NCCN1,-2.26% (inactive),
Cc1sc(-c2cc3c([nH]c2=O)CC(c2ccccc2)CC3=O)nc1-c1ccc(Cl)cc1 (stereo not given),,20.6 µM (active)
CCNc1ccc(Br)cc(C(=O)/C=C/c2ccc3c(c2)OCO3)c1=O,,18.4 µM (active)

Structure (SMILES),"activity, negative = fluorescence increase",Potency
Nc1c(C(=O)Nc2ccccc2F)sc2nc(-c3ccco3)ccc12,,23.1 µM (active)
COc1ccc2nc(NC(=O)c3nc(S(=O)(=O)Cc4cccc(C)c4)ncc3Cl)sc2c1,-0.58% [at 46.1 µM] (inactive),
CSc1nc(Sc2ccccc2Cl)c2ccccc2n1,-4.7% (inactive),
O=S(=O)(Nc1nc2ccccc2nc1N1CCN(c2ccccc2)CC1)c1ccc(F)cc1,-15.1% [at 46.1 µM] (inactive),
CCOC(=O)N1CCN(c2c(NCc3ccc(F)cc3)c(=O)c2=O)CC1,-9.92% (inactive),
CCn1c(SCC(=O)Nc2cccc(O)c2)nc2c1c(=O)n(C)c(=O)n2C,2.18% [at 46.1 µM] (inactive),
CN1CCN(c2nc3ccccc3nc2NS(=O)(=O)c2ccc(Br)cc2)CC1,6.19% [at 46.1 µM] (inactive),
COc1ccc2oc(-c3ccccc3[N+](=O)[O-])cc(=O)c2c1,-8.58% (inactive),
Cc1ccc2[nH]c(C)c(/C=C/c3cc[n+](C)cc3)c2c1,,1.77 µM (active)
Cc1ccc(Cl)cc1NC(=O)Nc1cn(CC(C)C)c(=O)c2ccccc12,0.562% [at 46.1 µM] (inactive),
O=C(/C=C/c1ccncc1)c1cc(Cl)ccc1O,-5.76% [at 46.1 µM] (inactive),
O=S(=O)(Nc1nc2ccccc2nc1N1CCc2ccccc2C1)c1ccc(Br)cc1,-16.9% [at 46.1 µM] (inactive),
O=C(NC1C/C(=N/O)c2cc3c(cc21)OCO3)C(F)(F)F (stereo not given),0.0478% [at 46.1 µM] (inactive),
CCCN(C(=O)CSc1n[nH]c(-c2ccc(OC)cc2)n1)c1c(N)n(Cc2ccccc2)c(=O)[nH]c1=O,-14.5% [at 46.1 µM] (inactive),
Cc1coc(NC(=O)CSc2nc(-c3ccncc3)cc(C(F)(F)F)c2C#N)n1,,14.6 µM (active)
Cc1ccc2c(c1C)NC(=O)CC(c1ccccc1O)=N2,3.28% [at 46.1 µM] (inactive),
CCN1/C(=C\C=C(C(C)=O)C(C)=O)Sc2ccccc21,,20.6 µM (active)
CCN(C)c1ccc(/C=C/c2ccnc3ccccc23)cc1,,20.6 µM (active)
COc1ccc(NC(=S)NN(C)C(=S)Nc2ccc(OC)cc2)cc1,-10.7% (inactive),
Cc1ccc2nc(NS(=O)(=O)c3ccc(Cl)cc3)c(Nc3ccc(C(=O)O)cc3)nc2c1,-6.95% [at 46.1 µM] (inactive),
CC1(C)Cc2c(sc3ncnc(NNC(=S)NCc4ccccc4)c23)CO1,-6.55% (inactive),
Cc1cccc2cc3c(N)c(C(=O)N4CCc5ccccc54)sc3nc12,,8.2 µM (active)

Structure (SMILES),"activity, negative = fluorescence increase",Potency
Cc1cccc(NC(=O)/C=C/c2ccc([N+](=O)[O-])s2)c1,,4.11 µM (active)
Cn1cccc1/C=C1\SC(=Nc2ccccc2)NC1=O,-0.492% (inactive),
Cc1ccccc1OCCc1c(C)[nH]c(=S)[nH]c1=O,-13.9% (inactive),
Cc1nnc(SCC(=O)NCc2ccccc2F)c2nn(-c3ccc(Cl)cc3)c(C)c12,-23.7% [at 46.1 µM] (inactive),
COc1ccc(/C=N\NC(=O)c2cc3c(ccc4ccccc43)o2)cc1O,-0.0912% (inactive),
Cc1cccc(CS(=O)(=O)c2ncc(Cl)c(C(=O)Nc3c(C)cccc3C)n2)c1,1.87% (inactive),
COc1cccc(/C=N/NC(=O)c2cc3c(OC)c(OC)ccc3[nH]2)c1OC,-7.13% (inactive),
O=C(c1[nH]c(C(F)(F)F)nc1-c1ccccc1)N1CCN(c2ccccc2)CC1,-8.65% (inactive),
CNC(=S)N/N=C(\C)c1ccc(Cl)s1,-0.736% [at 46.1 µM] (inactive),
O=C(Nc1cc(Cl)ccc1-n1cncn1)c1ccc([N+](=O)[O-])s1,,15.8 µM (active)
COc1ccc2c(c1)c(C(=O)N/N=C/c1ccc(Cl)cc1)c(C)n2C,-0.209% (inactive),
FC(F)(Cl)c1nnc2ccc(Cl)nn12,-7.87% (inactive),
COc1ccc2[nH]cc(/C=C/c3cc[n+](C)cc3)c2c1,,13 µM (active)
c1ccc2[nH]c(NN=C3CCCCCC3)nc2c1,-1.53% [at 46.1 µM] (inactive),
CCC(=O)Nc1ccccc1-c1nc2ccccc2n(C(C)C(=O)Nc2ccc(OC)cc2)c1=O (stereo not given),,18.4 µM (active)
COc1cccc(C2=CC(c3cccs3)n3nnnc3N2)c1 (stereo not given),-4.47% (inactive),
CC(=O)Nc1ccc(S(=O)(=O)Nc2nc3ccccc3nc2Nc2ccc(N)cc2)cc1,-7.33% [at 46.1 µM] (inactive),
COC(=O)[C@@]1(Cc2ccccc2)[C@@H]2C(=CC(=O)[C@H]2CC(=O)C(=O)N(C)C)CN1C(=O)c1ccccc1,0.342% (inactive),
CC[n+]1ccc(/C=C2\Sc3ccccc3N2CCCS(=O)(=O)[O-])c2ccccc21,,20.6 µM (active)
COc1ccc2c(Cl)c(C(=O)N/N=C3\CCCC(=O)C3)sc2c1,,17.7 µM (active)
Clc1ccccc1C1CC(c2ccccc2)=Nc2ccccc2N1 (stereo not given),-8.72% [at 46.1 µM] (inactive),
